# Laboratory results: PubChem BioAssay (NCATS)
# Records with an inconclusive call do not appear. The source made the active and inactive calls. Calls follow the shape of the dose curve; as a rule, active = well fitted cell-killing curve with a large enough effect; inconclusive = small, poorly fitted or top-dose-only effect, or effect the other way; inactive = no such curve, though single readings can be large or run the other way.
# Test: Quantitative High-Throughput drug screen in 47 multiple myeloma cell lines against the NCATS MIPE library collection: H1112_PLB cell viability assay (AID 1918967; also: nearly all actives have a fitted effect of over 30% in size)
# Conditions: H1112 myeloma cells viability, ATP luminescence, 48 h; series mostly up to 45.8 µM; viability: at the top concentration
# Procedure, shortened: (§1)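 Luminescent ATP measurement with CellTiter-Glo gives viability, scaled between DMSO-only wells (100%) and media-only wells (0%). Cells, 500 per well, faced library compounds for 48 hours at 37C.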
# Potency is read from the fitted curve at half-maximal effect.
SMILES,viability,Potency
CNC(=O)c1cc(COc2nnc(Nc3ccc(Cl)cc3)c3ccoc23)ccn1,99.1% (inactive),–
O=C(Nc1ccccc1)Nc1ccc(-c2ccc(C(=O)[C@H]3CCC[C@H]3C(=O)O)cc2)cc1,109% (inactive),–
CCn1c(-c2nonc2N)nc2cncc(CNC3CCNCC3)c21,–,5.26 µM (active)
Cc1[nH]c(C=C2C(=O)Nc3ccc(S(=O)(=O)N(C)c4cccc(Cl)c4)cc32)c(C)c1C(=O)N1CCN(C)CC1,–,20.9 µM (active)

# Test: Quantitative High-Throughput drug screen in 47 multiple myeloma cell lines against the NCATS MIPE library collection: Karpas25_ECACC cell viability assay (AID 1918968; also: nearly all actives have a fitted effect of over 35% in size)
# Conditions: Karpas25 myeloma viability, CellTiter-Glo ATP, 48 h; series mostly up to 45.8 µM; viability (% of control): at the top concentration
# Procedure, shortened: as §1
SMILES,Potency,viability (% of control)
CN(C)CC[C@H](CSc1ccccc1)Nc1ccc(S(=O)(=O)NC(=O)c2ccc(N3CCN(Cc4ccccc4-c4ccc(Cl)cc4)CC3)cc2)cc1[N+](=O)[O-],1.48 µM (active),–
O=c1[nH]c(=O)n([C@H]2C[C@@H](O)[C@@H](CO)O2)cc1C(F)(F)F,10.5 µM (active),–
CCOC(=O)N1CCN([N+]([O-])=NOc2cc(ON=[N+]([O-])N3CCN(C(=O)OCC)CC3)c([N+](=O)[O-])cc2[N+](=O)[O-])CC1,2.64 µM (active),–
O=C(CC12CC3CC(CC(C3)C1)C2)Nc1cccc2nc(NCCNCCO)ccc12,5.9 µM (active),–
COc1ccc(-c2oc3c(CC=C(C)C)c(O)cc(O)c3c(=O)c2O)cc1,14.8 µM (active),–
N#CC(c1ccnc(NCCc2cccnc2)n1)c1nc2ccccc2s1 (stereo not given),7.43 µM (active),–
CN[C@@H]1CN(c2ccc3c(=O)c(C(=O)O)cn(-c4nccs4)c3n2)C[C@@H]1OC,5.12 µM (active),–
CCC(C)SSc1ncc[nH]1 (stereo not given),4.18 µM (active),–
CCOC(=O)c1c(CSc2ccccc2)n(C)c2cc(Br)c(O)c(CN(C)C)c12,16.6 µM (active),–
C[C@@H]1O[C@@H](O[C@H]2CC[C@@]3(C)[C@H](CC[C@@H]4[C@H]3C[C@@H](O)[C@]3(C)[C@@H](C5=CC(=O)OC5)CC[C@]43O)C2)C[C@H](O)[C@@H]1O[C@H]1C[C@H](O)[C@H](O[C@H]2C[C@H](O)[C@@H](O)[C@@H](C)O2)[C@H](C)O1 (stereo in doubt),0.241 µM (active),–
CNC1CCC(N(Cc2cccc(-c3ccncc3)c2)C(=O)c2sc3ccccc3c2Cl)CC1 (stereo not given),9.35 µM (active),–
NS(=O)(=O)c1cc(Cl)c(Cl)c(S(N)(=O)=O)c1,–,105% (inactive)
CC[C@H](C)C(=O)O[C@H]1C[C@H](O)C=C2C=C[C@H](C)[C@H](CC[C@@H](O)C[C@@H](O)CC(=O)O)[C@H]21,–,103% (inactive)
CC[C@H](NC(=O)[C@H](C)NC)C(=O)N1C[C@@H](O)C[C@H]1Cc1c(-c2[nH]c3cc(F)ccc3c2C[C@H]2C[C@H](O)CN2C(=O)[C@H](CC)NC(=O)[C@H](C)NC)[nH]c2cc(F)ccc12,16.6 µM (active),–
NC1(C(=O)N[C@@H](CCO)c2ccc(Cl)cc2)CCN(c2ncnc3[nH]ccc23)CC1,0.418 µM (active),–
N#CC(c1ccc(Cl)cc1)c1c(Cl)cc(-n2ncc(=O)[nH]c2=O)cc1Cl (stereo not given),8.33 µM (active),–
CCc1cc(-c2n[nH]c(C)c2-c2ccc3c(c2)OCCO3)c(O)cc1O,7.43 µM (active),–
Cc1cn([C@@H]2C[C@@H](O)[C@H](CO)O2)c(=O)[nH]c1=O,–,91.9% (inactive)

SMILES,Potency,viability (% of control)
Cc1ccc(NC(=O)Nc2cc(C(F)(F)F)ccc2F)cc1Nc1ccc2c(c1)NC(=O)C2=Cc1ccc[nH]1,5.26 µM (active),–
CC(C)(C)c1nc(-c2cccc(NS(=O)(=O)c3c(F)cccc3F)c2F)c(-c2ccnc(N)n2)s1,5.26 µM (active),–
O=S(=O)(NCCNCC=Cc1ccc(Br)cc1)c1cccc2cnccc12,9.35 µM (active),–
CN[C@@H](C)[C@H]1[C@H](O)C[C@@]2(C)[C@@H]3CC[C@H]4C(C)(C)[C@@H](NC)CC[C@@]45C[C@@]35CC[C@]12C,–,107% (inactive)
COC(=O)Nc1ccc(-c2nc(N3CCOCC3)c3cnn(C4CCN(C(=O)OC)CC4)c3n2)cc1,0.0187 µM (active),–
CC[C@H](C=C[C@@H](C)[C@H]1CC[C@H]2[C@@H]3CC=C4C[C@@H](O)CC[C@]4(C)[C@@H]3CC[C@]12C)C(C)C,–,106% [at 23.2 µM] (inactive)
COc1c(C)cnc(Cn2cnc3c(Cl)nc(N)nc32)c1C,0.209 µM (active),–
C[C@@H]1C[C@H]2[C@@H]3CCC4=CC(=O)C=C[C@]4(C)[C@@]3(F)[C@@H](O)C[C@]2(C)[C@@]1(O)C(=O)CO,0.0526 µM (active),–
CC(C)n1c(C=C[C@H](O)C[C@H](O)CC(=O)O)c(-c2ccc(F)cc2)c2ccccc21,14.8 µM (active),–
O=C1CCCC(=O)C1C(=O)c1ccc(C(F)(F)F)cc1[N+](=O)[O-],–,111% (inactive)
Cc1ccc(NC(=O)c2cccc(N(C)C)c2)cc1NC(=O)c1ccc(O)cc1,0.118 µM (active),–
C=C1[C@H](n2cnc3c(=O)[nH]c(N)nc32)C[C@H](O)[C@H]1CO,2.96 µM (active),–
Cc1nc(NC(=O)N2CCC[C@@H]2C(N)=O)sc1-c1csc(C(C)(C)C)n1,5.9 µM (active),–
CNC(=O)c1ccc2c(C(=Nc3cccc(CN(C)C)c3)c3ccccc3)c(O)[nH]c2c1,13.2 µM (active),–
CNC(=O)c1cc(COc2nnc(Nc3ccc(Cl)cc3)c3ccoc23)ccn1,–,105% (inactive)
O=C(Nc1ccccc1)Nc1ccc(-c2ccc(C(=O)[C@H]3CCC[C@H]3C(=O)O)cc2)cc1,–,136% (inactive)
CCn1c(-c2nonc2N)nc2cncc(CNC3CCNCC3)c21,8.33 µM (active),–
Cc1[nH]c(C=C2C(=O)Nc3ccc(S(=O)(=O)N(C)c4cccc(Cl)c4)cc32)c(C)c1C(=O)N1CCN(C)CC1,7.43 µM (active),–
